We go through 14 compounds from PubChem BioAssay (NCATS).

Inconclusive results are not listed. Calls of active or inactive are those of the source. Calls come from the whole dose curve; as a rule, active = well fitted inhibition curve with a large enough effect; inconclusive = small, poorly fitted or top-dose-only effect; inactive = flat fitted curve, though single readings scatter.

Common to all, as to assay: qHTS profiling for inhibitors of Plasmodium falciparum proliferation (AID 504749); note: nearly all actives have a fitted effect of over 60% in size
Holding throughout (conditions): P. falciparum in erythrocytes, SYBR Green DNA, 72 h; series mostly up to 28.7 µM
(Quantitative high-throughput screening tests each substance at several concentrations.)

One assay concerns CP194. In a few lines: (§1)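 SYBR Green fluorescence (ex 485 nm, em 535 nm) reports parasite DNA after 72 h compound exposure of infected red cells at 0.3% parasitemia, 2.5% hematocrit; signal normalized to 0.29 uM artemisinin and vehicle wells.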
The subject of another assay is CP201. The method, boiled down:
as §1

In another assay the test system is CP211. The method, boiled down:
as §1

The subject of the next assay is CP215. In a few lines:
as §1

The subject of the next assay is CP217. In a few lines: as §1
Another assay concerns CP237. In a few lines:
as §1

The subject of a further assay is CP238. In a few lines:
as §1

The test system of the next assay is CP247. In a few lines: as §1
The next assay concerns CP250. In a few lines: as §1
Another assay relates to CP252. In a few lines: as §1
In the next assay the test system is CP256. The method, boiled down: as §1
For another assay, the system named is CP260. The method, boiled down: as §1
The test system of a further assay is CP262. In a few lines:
as §1

The next assay concerns CP265. The method, boiled down: as §1
A further assay concerns CP266. The method, boiled down: as §1
The subject of a further assay is CP268. The method, boiled down: as §1
The subject of another assay is CP269. The method, boiled down:
as §1

For a further assay, the system named is CP286. The method, boiled down: as §1
Another assay relates to CP291. The method, boiled down: as §1
In another assay the test system is CP203. In a few lines: as §1
Potency is the fitted concentration of half-maximal effect.

On to `CCN(CC)C(=O)c1cccnc1`, for which the Potency entry in the assay on CP194, with CP201, with CP211, in the assay on CP215, in the assay on CP217 and in the assay on CP237 was “inactive” in each case. For the same compound, the Potency result in the assay on CP238, in the assay on CP247, in the assay with CP250, in the assay with CP252, in the assay with CP256 and in the assay on CP260 was “inactive” each time. Further, the Potency entry with CP262, in the assay with CP265, in the assay with CP266, in the assay on CP268, with CP269 and in the assay with CP286 was “inactive” in each case. Also, the Potency result in the assay with CP291 was “inactive”.
With `C[C@]12CCC(=O)C[C@@H]1CC[C@@H]1[C@@H]2CC[C@]2(C)C=CC[C@@H]12`, the Potency entry in the assay with CP194, in the assay with CP201, with CP211, in the assay on CP215, with CP217 and in the assay with CP238 was “inactive” in each case. Moreover, the Potency entry in the assay with CP247, with CP252, with CP256, in the assay with CP262, in the assay with CP265 and with CP266 was “inactive” each time. The Potency entry with CP268, in the assay with CP269 and in the assay with CP291 was “inactive” throughout.
Regarding `CCCCCCCCCC(=O)NO`, the Potency entry in the assay with CP194, with CP201, with CP211, in the assay on CP215, in the assay on CP217 and with CP237 was “inactive” each time. Besides, the Potency result with CP238, with CP247, in the assay on CP250, in the assay on CP252, in the assay with CP256 and with CP260 was “inactive” throughout. Moreover, the Potency entry in the assay on CP262, with CP265, with CP266, with CP268, with CP269 and in the assay on CP286 was “inactive” throughout. Moreover, in the assay with CP291, the Potency entry is “inactive”.
On to `Cc1ccccn1`, for which the Potency result with CP194, in the assay on CP201, with CP211, in the assay on CP215, in the assay with CP217 and with CP237 was “inactive” in each case. The Potency result in the assay with CP238, in the assay with CP247, in the assay with CP250, with CP252, in the assay on CP256 and in the assay on CP260 was “inactive” in each case. Also, the Potency result in the assay with CP262, with CP265, with CP266, with CP268, in the assay on CP269 and with CP286 was “inactive” in each case. Also, in the assay on CP291, the Potency entry is “inactive”.
Consider `O=C1NCCN1c1ncc([N+](=O)[O-])s1`, for which the Potency result in the assay with CP194, with CP203, in the assay on CP211, in the assay with CP215, in the assay on CP217 and in the assay with CP237 was “inactive” throughout. The Potency entry in the assay on CP238, in the assay with CP247, in the assay on CP250, in the assay with CP252, with CP256 and with CP260 was “inactive” each time. Besides, the Potency result in the assay with CP262, in the assay with CP265, in the assay with CP266, in the assay with CP268, in the assay on CP269 and in the assay on CP286 was “inactive” each time. Besides, the Potency result in the assay with CP291 is “inactive”.
Regarding `CC(C)(Oc1ccc(C2CCCc3ccccc32)cc1)C(=O)O` (centres undefined), the Potency result in the assay with CP194, in the assay on CP201, in the assay on CP211, in the assay on CP215, with CP217 and in the assay on CP237 was “inactive” throughout. The Potency result in the assay on CP238, in the assay with CP247, in the assay with CP250, with CP252, in the assay on CP256 and in the assay with CP260 was “inactive” each time. The Potency result in the assay on CP262, in the assay with CP265, in the assay on CP268, in the assay with CP269, in the assay on CP286 and in the assay with CP291 was “inactive” in each case.
As for `COc1ccc2nc(NC(=O)Nc3ccccc3)sc2c1`, the Potency entry in the assay on CP194, in the assay with CP201, in the assay on CP217, with CP237, with CP238 and with CP250 was “inactive” each time. The Potency result in the assay with CP252, with CP256, with CP260, in the assay on CP262, with CP265 and with CP266 was “inactive” in each case. Also, the Potency entry in the assay on CP268 and in the assay on CP286 was “inactive” throughout.
`O=C(O)[C@H]1CN(C/C=C/P(=O)(O)O)CCN1`: the Potency entry in the assay on CP194, in the assay with CP201, in the assay on CP211, in the assay with CP215, in the assay on CP217 and with CP237 was “inactive” each time. The Potency entry with CP238, in the assay with CP247, with CP250, in the assay with CP252, in the assay on CP256 and in the assay with CP260 was “inactive” in each case. The Potency entry in the assay with CP262, with CP265, in the assay with CP266, in the assay on CP268, with CP269 and with CP286 was “inactive” throughout. Besides, the Potency entry in the assay with CP291 was “inactive”.
On to `CSc1nc2cc(Oc3cccc(Cl)c3Cl)c(Cl)cc2[nH]1`, for which the Potency in the assay with CP194 is 13.5 µM (active); in the assay with CP201 it was 10.7 µM (active); in the assay on CP211, 10.7 µM (active); with CP215, 9.53 µM (active); with CP217 it was 3.98 µM (active); in the assay with CP237 it was 11.2 µM (active). For the same compound, the Potency was 8.91 µM (active) in the assay with CP238; 3.16 µM (active) in the assay with CP247; 2.24 µM (active) in the assay on CP250; 3.16 µM (active) with CP252; 1.78 µM (active) in the assay with CP256; 7.94 µM (active) in the assay on CP260. In addition, the Potency in the assay on CP265 was 2 µM (active); in the assay with CP269, 12 µM (active); in the assay on CP286 it was 10 µM (active); in the assay on CP291, 8.49 µM (active). For the same compound, the Potency entry in the assay on CP262 is “inactive”.
`COc1ccc(-c2noc(CC(=O)O)c2-c2ccc(OC)cc2)cc1`: the Potency entry with CP194, in the assay with CP201, in the assay on CP211, with CP215, in the assay on CP217 and in the assay on CP237 was “inactive” throughout. Besides, the Potency entry with CP238, in the assay with CP247, in the assay with CP250, in the assay on CP252, in the assay with CP256 and with CP260 was “inactive” each time. For the same compound, the Potency result in the assay on CP262, in the assay with CP265, with CP266, in the assay with CP268, with CP269 and in the assay on CP286 was “inactive” throughout. In addition, the Potency entry in the assay with CP291 is “inactive”.
With `NC(=O)[C@@H]1CCCN1C(=O)[C@H](Cc1cnc[nH]1)NC(=O)[C@@H]1CCC(=O)N1`, the Potency entry with CP194, with CP201, in the assay on CP211, in the assay with CP215, with CP217 and in the assay on CP237 was “inactive” in each case. For the same compound, the Potency entry in the assay with CP238, in the assay with CP247, with CP250, with CP252, with CP256 and with CP260 was “inactive” throughout. The Potency entry in the assay with CP262, with CP265, in the assay on CP266, with CP268, in the assay with CP269 and with CP286 was “inactive” each time. Further, the Potency result in the assay on CP291 is “inactive”.
Regarding `Cc1c(C)c2c(c(C)c1OC(=O)CCC(=O)O)CC[C@@](C)(CCC[C@H](C)CCC[C@H](C)CCCC(C)C)O2`, the Potency result with CP194, in the assay with CP201, with CP211, with CP215, with CP217 and with CP238 was “inactive” each time. Moreover, the Potency result in the assay on CP247, in the assay on CP250, in the assay with CP252, in the assay on CP256, in the assay on CP262 and in the assay with CP265 was “inactive” throughout. Further, the Potency result in the assay with CP268, in the assay on CP269 and in the assay with CP291 was “inactive” each time.
In the case of `CCCCC[C@H](O)/C=C/[C@@H]1[C@H]2C/C(=C/CCCC(=O)O)O[C@H]2C[C@H]1O`, the Potency result with CP194, in the assay with CP201, in the assay on CP211, with CP215, with CP217 and in the assay on CP237 was “inactive” throughout. Moreover, the Potency entry with CP238, in the assay with CP247, with CP250, with CP252, with CP256 and in the assay on CP262 was “inactive” throughout. Besides, the Potency result in the assay on CP265, with CP266, with CP268, in the assay with CP269, in the assay with CP286 and in the assay on CP291 was “inactive” each time.
`CC(/C=C/C=C(\C)C(=O)O[C@@H]1O[C@H](CO[C@@H]2O[C@H](CO)[C@@H](O)[C@H](O)[C@H]2O)[C@@H](O)[C@H](O)[C@H]1O)=C\C=C\C=C(C)\C=C\C=C(/C)C(=O)O[C@@H]1O[C@H](CO[C@@H]2O[C@H](CO)[C@@H](O)[C@H](O)[C@H]2O)[C@@H](O)[C@H](O)[C@H]1O`: the Potency result with CP194, in the assay on CP201, with CP211, in the assay on CP215, in the assay on CP217 and in the assay on CP237 was “inactive” in each case. Moreover, the Potency result in the assay with CP238, with CP247, in the assay on CP250, in the assay with CP252, in the assay on CP256 and in the assay on CP260 was “inactive” in each case. For the same compound, the Potency result in the assay with CP262, with CP265, in the assay on CP266, in the assay on CP268, with CP269 and with CP286 was “inactive” each time. For the same compound, in the assay with CP291, the Potency entry was “inactive”.
